Results reported in PubChem BioAssay (Tox21).
Where “and” joins values, the source holds several entries; their conditions need not be identical. Identical values can stand only once. Values without a mark were called inactive. Records with an inconclusive call do not appear. Where a call stands in place of a potency, no number is given. Calls of active or inactive are those of the source. Unless noted, the call rests on the fitted dose curve; in most records, active means well fitted curve in the direction sought with a large enough effect in the repeat runs; inconclusive means weak or mixed curves; inactive means no such curve, though single readings can be large; an effect the other way counts as inactive or inconclusive.

How the values were obtained:
[1] = qHTS assay to identify small molecule agonists of the estrogen receptor alpha (ER-alpha) signaling pathway in the presence of an antagonist - cell viability counter screen (AID 1259386);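 further: series mostly up to about 92 µM; cells exposed to compounds for 22 h at 37 °C before the viability read; nearly all actives have a fitted effect of over 30% in size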
Method in brief: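 ICI-182,780 at 10.0nM final accompanies the compound titration (15 concentrations, 22hr, 37C) on VM7Luc4E2 cells. The CellTiter-Fluor fluorescence readout runs in the same wells as the luciferase assay.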

[2] = qHTS assay to identify small molecule antagonists of the progesterone receptor (PR) signaling pathway - cell viability counter screen (AID 1346798); further: nearly all actives have a fitted effect of over 50% in size; further: potency means the concentration at half of the fitted maximal effect
Method in brief: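 PR-UAS-bla HEK293T cells, 3,000/well in 2% charcoal-stripped FBS medium, dosed with compounds plus R5020 agonist and incubated 16 h at 37C. Viability then measured in the same wells by CellTiter-Glo luminescence after 30 min at RT.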

[3] = qHTS assay to identify small molecule agonists of the progesterone receptor (PR) signaling pathway - cell viability counter screen (AID 1346799; calls by dose curve; further: nearly all actives have a fitted effect of over 45% in size; further: potency means the concentration at half of the fitted maximal effect)
Method in brief: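 Counter screen in the PR-UAS-bla HEK293T wells (2% charcoal-stripped FBS, 16 h compound exposure at 37 C) after the bla read. CellTiter-Glo added, 30 min at room temperature, luminescence read as cell viability.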

[4] = qHTS assay to identify small molecule antagonists of the TGF-beta/Smad signaling pathway - cell viability counter screen (AID 1346824); further: nearly all actives have a fitted effect of over 50% in size; further: potency means the concentration at half of the fitted maximal effect
Method in brief: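 Cytotoxicity counter-screen run in the same wells as the beta-lactamase Smad reporter read: CellTiter-Glo luminescence after 30 min at room temperature. HEK 293T SBE-bla cells had 5 hr compound exposure at 37 C with TGF-beta1 (0.25 ng/mL stock).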

[5] = qHTS assay to identify small molecule agonists of the TGF-beta/Smad signaling pathway - cell viability counter screen (AID 1346829); further: nearly all actives have a fitted effect of over 45% in size; further: potency means the concentration at half of the fitted maximal effect
Method in brief: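 Luminescence from CellTiter-Glo, read after a 30 min room-temperature incubation, gives cell viability of SBE-bla HEK 293T cells treated 5 hr with compounds at 37 C.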

[6] = qHTS assay to identify small molecule agonists of the TGF-beta/Smad signaling pathway (AID 1346859; active means well fitted activation curve with a large enough effect in the signal ratio in the repeat runs, not every such curve was filed as active; the % refers to the signal ratio; further: series mostly up to about 77 µM)
Method in brief: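 SBE-bla HEK293T cells plated overnight, then compound exposure for 5 h at 37 C. Beta-lactamase reporter read with LiveBLAzer B/G FRET substrate after 2 h at room temperature, fluorescence at 405 nm excitation, 460/530 nm emission.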

[7] = target: Thyrotropin-releasing hormone receptor (Homo sapiens) (UniProt P34981); experiment: qHTS assay to identify small molecule agonists of the thyrotropin-releasing hormone receptor (TRHR) signaling pathway (AID 1346891; calls by dose curve; further: series mostly up to about 58 µM)
Chain of Thyrotropin-releasing hormone receptor (Homo sapiens) (P34981 whole entry, looked up): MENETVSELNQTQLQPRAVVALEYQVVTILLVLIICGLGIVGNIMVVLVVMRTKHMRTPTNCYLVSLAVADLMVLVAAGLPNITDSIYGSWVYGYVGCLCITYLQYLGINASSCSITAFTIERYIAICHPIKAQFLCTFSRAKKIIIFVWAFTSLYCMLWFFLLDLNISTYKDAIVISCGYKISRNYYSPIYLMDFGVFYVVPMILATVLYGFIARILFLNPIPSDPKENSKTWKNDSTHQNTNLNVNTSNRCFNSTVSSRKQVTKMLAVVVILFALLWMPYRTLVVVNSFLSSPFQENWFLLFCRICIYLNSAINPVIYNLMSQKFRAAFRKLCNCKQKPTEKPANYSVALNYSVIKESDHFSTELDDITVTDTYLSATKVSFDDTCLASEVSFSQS
Method in brief: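 HEK293 cells expressing TRHR plated 18 h at 37 C/5% CO2, calcium dye-loaded 2 h at 37 C, then compound added (agonist mode); kinetic calcium fluorescence read 3 min at 1 s intervals; 15 concentrations in triplicate.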

[8] = Human pregnane X receptor (PXR) small molecule agonists, qHTS cell viability counter screen (AID 1346977); further: nearly all actives have a fitted effect of over 50% in size; further: potency means the concentration at half of the fitted maximal effect
Method in brief: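 PXR-Luc HepG2 cells (2,000/well, 5% charcoal-stripped FBS) preincubated 5 hr, then exposed to compounds 24 hr at 37 C. Viability read in the same wells by CellTiter-Fluor fluorescence, reagent added at 23 hr, 1 hr incubation.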

[9] = Caspase-3/7 induction in HepG2 cells by small molecules, qHTS assay (AID 1346978); further: nearly all actives have a fitted effect of over 15% in size
Method in brief: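 Caspase-3/7 induction was measured by Caspase-Glo 3/7 luminescence (30 min, room temperature) after a 17 hr compound exposure of wild-type HepG2 cells seeded at 2,000 per well and pre-incubated 5 hr.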

[10] = Caspase-3/7 induction in CHO-K1 cells by small molecules, qHTS cell viability counter screen (AID 1346979); further: nearly all actives have a fitted effect of over 35% in size; further: potency means the concentration at half of the fitted maximal effect
Method in brief: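 Wild-type CHO-K1 cells (1,500/well) treated with compound after 5 h plating; after 16 h at 37C, viability read as CellTiter-Fluor fluorescence following 1 h reagent incubation, in the same wells as the caspase read.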

[11] = Caspase-3/7 induction in HepG2 cells by small molecules, qHTS cell viability counter screen (AID 1346981); further: nearly all actives have a fitted effect of over 30% in size; further: potency means the concentration at half of the fitted maximal effect
Method in brief: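 Multiplexed with the caspase-3/7 assay: HepG2 cells, 16 hr compound treatment, CellTiter-Fluor viability detection by fluorescence.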

[12] = target: Nuclear receptor subfamily 1 group I member 2 (Homo sapiens) (UniProt O75469); experiment: Human pregnane X receptor (PXR) small molecule agonists, qHTS assay (AID 1346982); further: nearly all actives have a fitted effect of over 35% in size; further: potency means the concentration at half of the fitted maximal effect
Chain of Nuclear receptor subfamily 1 group I member 2 (Homo sapiens) (O75469 whole entry, looked up): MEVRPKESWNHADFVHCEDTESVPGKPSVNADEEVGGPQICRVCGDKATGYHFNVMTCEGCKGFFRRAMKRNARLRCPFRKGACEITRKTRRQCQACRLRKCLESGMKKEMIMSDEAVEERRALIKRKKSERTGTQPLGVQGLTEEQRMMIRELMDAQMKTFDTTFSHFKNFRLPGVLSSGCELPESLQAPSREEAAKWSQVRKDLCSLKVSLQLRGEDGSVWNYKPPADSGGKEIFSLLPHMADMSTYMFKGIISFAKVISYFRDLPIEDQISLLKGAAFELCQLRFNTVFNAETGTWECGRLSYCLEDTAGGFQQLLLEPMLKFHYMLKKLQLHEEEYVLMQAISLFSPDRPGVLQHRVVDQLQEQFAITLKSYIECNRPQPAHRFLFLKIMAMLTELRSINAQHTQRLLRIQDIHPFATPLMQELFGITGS
Method in brief: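 We seeded PXR-Luc HepG2 cells in assay medium containing 5% charcoal-stripped FBS, added compounds 5 hr later, incubated 24 hr, and read luminescence with ONE-Glo reagent.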

[13] = target: Acetylcholinesterase (Homo sapiens) (UniProt P22303); experiment: Acetylcholinesterase (AChE) small molecule antagonists: colormetric cell-based qHTS assay (AID 1347395; calls by dose curve; further: nearly all actives have a fitted effect of over 30% in size)
Chain of Acetylcholinesterase (Homo sapiens) (P22303 whole entry, looked up): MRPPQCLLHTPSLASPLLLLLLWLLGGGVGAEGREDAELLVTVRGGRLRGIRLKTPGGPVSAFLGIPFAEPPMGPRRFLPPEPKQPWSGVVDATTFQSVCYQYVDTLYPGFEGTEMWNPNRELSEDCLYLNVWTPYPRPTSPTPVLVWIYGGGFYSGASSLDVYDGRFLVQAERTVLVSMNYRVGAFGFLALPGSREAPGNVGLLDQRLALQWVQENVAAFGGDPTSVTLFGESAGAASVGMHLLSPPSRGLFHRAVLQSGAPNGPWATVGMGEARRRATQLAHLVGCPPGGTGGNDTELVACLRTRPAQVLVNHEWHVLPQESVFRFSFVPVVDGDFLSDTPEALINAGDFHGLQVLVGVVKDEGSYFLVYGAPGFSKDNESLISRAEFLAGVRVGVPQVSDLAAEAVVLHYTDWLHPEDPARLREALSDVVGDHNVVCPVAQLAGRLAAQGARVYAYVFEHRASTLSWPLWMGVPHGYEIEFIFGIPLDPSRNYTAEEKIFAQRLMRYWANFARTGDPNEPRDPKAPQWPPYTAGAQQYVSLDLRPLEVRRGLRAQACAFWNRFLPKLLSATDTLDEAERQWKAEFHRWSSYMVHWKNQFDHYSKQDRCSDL
Method in brief: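 SH-SY5Y cells attached overnight, exposed to compound 30 min at 37 C, then given DTNB/acetylthiocholine; after 90 min at 37 C, colorimetric thiocholine read gives cellular AChE activity.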

[14] = target: Acetylcholinesterase (Homo sapiens) (UniProt P22303); experiment: Acetylcholinesterase (AChE) small molecule antagonists: enzyme-based qHTS assay (AID 1347397; calls by dose curve; further: nearly all actives have a fitted effect of over 55% in size); conditions: Potency: AChE enzyme activity inhibition
Method in brief: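 rhAChE 50 mU/mL (dispensed) + cpd or DMSO, 30 min RT; add DTNB/acetylthiocholine cocktail, 10 min RT; colorimetric thiocholine readout. qHTS, 1536-well format.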

[15] = Caspase-3/7 induction in CHO-K1 cells by small molecules, qHTS assay (AID 1346980); further: nearly all actives have a fitted effect of over 15% in size; further: potency means the concentration at half of the fitted maximal effect
Method in brief: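 Luminescent Caspase-Glo 3/7 read (30min, room temperature) quantified apoptosis induction. Cells were wild-type CHO-K1, treated with compound for 17hr at 37 C and 5% CO2.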

[16] = target: Progesterone receptor (Homo sapiens) (UniProt P06401); experiment: qHTS assay to identify small molecule agonists of the progesterone receptor (PR) signaling pathway (AID 1346784; calls by dose curve; further: nearly all actives have a fitted effect of over 30% in size)
Chain of Progesterone receptor (Homo sapiens) (P06401 whole entry, looked up): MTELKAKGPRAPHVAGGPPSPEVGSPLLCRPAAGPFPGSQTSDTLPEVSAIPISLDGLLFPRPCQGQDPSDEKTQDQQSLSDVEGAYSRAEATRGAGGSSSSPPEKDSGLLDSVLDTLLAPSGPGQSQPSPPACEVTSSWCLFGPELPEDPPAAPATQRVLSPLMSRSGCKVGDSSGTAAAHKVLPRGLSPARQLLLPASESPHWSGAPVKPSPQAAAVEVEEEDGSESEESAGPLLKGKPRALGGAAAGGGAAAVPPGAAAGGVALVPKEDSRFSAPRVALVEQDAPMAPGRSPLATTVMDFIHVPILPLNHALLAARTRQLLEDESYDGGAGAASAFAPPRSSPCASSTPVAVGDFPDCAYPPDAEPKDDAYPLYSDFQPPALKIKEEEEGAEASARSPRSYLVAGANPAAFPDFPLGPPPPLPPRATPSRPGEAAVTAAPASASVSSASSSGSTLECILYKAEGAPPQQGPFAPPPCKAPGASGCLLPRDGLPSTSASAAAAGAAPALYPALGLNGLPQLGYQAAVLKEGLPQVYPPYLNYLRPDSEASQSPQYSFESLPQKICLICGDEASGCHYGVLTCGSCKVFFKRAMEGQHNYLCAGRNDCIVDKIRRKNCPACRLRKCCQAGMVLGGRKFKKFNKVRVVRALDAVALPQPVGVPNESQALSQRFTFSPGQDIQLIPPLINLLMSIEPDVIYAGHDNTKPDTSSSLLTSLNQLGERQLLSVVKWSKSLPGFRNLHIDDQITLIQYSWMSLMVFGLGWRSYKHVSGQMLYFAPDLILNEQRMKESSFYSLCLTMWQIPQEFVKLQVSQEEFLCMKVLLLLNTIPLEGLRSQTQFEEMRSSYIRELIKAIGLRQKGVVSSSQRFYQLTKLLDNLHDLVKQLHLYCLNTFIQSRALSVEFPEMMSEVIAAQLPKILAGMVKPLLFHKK
Method in brief: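 PR-UAS-bla HEK 293T cells (beta-lactamase reporter under UAS) in 2% charcoal-stripped FBS, dosed with 23 nL compound after 6 hr, incubated 16hr at 37C. LiveBLAzer B/G FRET substrate added, fluorescence read after 2 hours.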

[17] = target: Progesterone receptor (Homo sapiens) (UniProt P06401); experiment: qHTS assay to identify small molecule antagonists of the progesterone receptor (PR) signaling pathway (AID 1346795; active means well fitted inhibition curve with a large enough effect in the signal ratio in the repeat runs, not every such curve was filed as active; the % refers to the signal ratio; further: potency means the concentration at half of the fitted maximal effect)
Method in brief: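 PR-UAS-bla HEK293T cells with beta-lactamase reporter under UAS control, in 2% charcoal-stripped FBS, treated with compounds plus 1 nM promegestone (R5020, final) for 16 hr at 37C. Read-out: FRET beta-lactamase substrate fluorescence after 2 hr at room temperature.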

[18] = target: Thyrotropin-releasing hormone receptor (Homo sapiens) (UniProt P34981); experiment: qHTS assay to identify small molecule antagonists of the thyrotropin-releasing hormone receptor (TRHR) signaling pathway (AID 1346877; active means well fitted inhibition curve with a large enough effect in the repeat runs, not every such curve was filed as active; further: potency means the concentration at half of the fitted maximal effect)
Method in brief: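 Screening used HEK293 cells engineered with TRHR, with a brief 5 min room-temperature compound exposure preceding addition of TRH to 1 nM. The read-out was kinetic calcium-dye fluorescence, concentration-response from 15 doses in triplicate.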

[19] = target: Nuclear receptor subfamily 1 group I member 2 (Rattus norvegicus) (UniProt Q9R1A7); experiment: Rat pregnane X receptor (rPXR) activation by small molecules, qHTS assay (AID 1346983); conditions: rPXR luciferase reporter cells, One-Glo luminescence, 24 h; max activation: hits give high values; further: nearly all actives have a fitted effect of over 20% in size
Chain of Nuclear receptor subfamily 1 group I member 2 (Rattus norvegicus) (Q9R1A7 whole entry, looked up): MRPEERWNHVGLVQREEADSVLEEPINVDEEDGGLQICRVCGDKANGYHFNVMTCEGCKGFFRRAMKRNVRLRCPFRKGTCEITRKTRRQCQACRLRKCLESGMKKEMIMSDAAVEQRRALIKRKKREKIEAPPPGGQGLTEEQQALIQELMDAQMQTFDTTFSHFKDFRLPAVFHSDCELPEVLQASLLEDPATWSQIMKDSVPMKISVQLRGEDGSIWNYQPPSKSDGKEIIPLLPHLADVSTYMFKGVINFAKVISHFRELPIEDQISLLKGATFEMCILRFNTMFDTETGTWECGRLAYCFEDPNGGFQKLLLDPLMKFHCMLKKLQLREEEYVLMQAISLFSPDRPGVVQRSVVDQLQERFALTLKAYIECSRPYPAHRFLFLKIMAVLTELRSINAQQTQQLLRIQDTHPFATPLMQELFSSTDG
Method in brief: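 Luminescent readout (One-Glo luciferase, 30 min room temperature) followed 24 hr compound treatment at 37 C of rPXR cells plated 2,000 per well and preincubated 5hr; qHTS format with compounds delivered in DMSO.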

[20] = target: Nuclear receptor subfamily 1 group I member 2 (Homo sapiens) (UniProt O75469); experiment: CYP3A4 induction through human pregnane X receptor (PXR) by small molecules, qHTS assay (AID 1346984); further: nearly all actives have a fitted effect of over 40% in size; further: potency means the concentration at half of the fitted maximal effect
Method in brief: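 qHTS, concentration-response format: HepG2 DPX-2 line, PXR/CYP3A4-luc. Exposure 24 h, 37C. Substrate Luciferin-IPA 3uM final, 3 h. Detection One-Glo, 30 min RT.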

| SMILES | Potency [1] | Potency [2] | Potency [3] | Potency [4] | Potency [5] | outcome [6] | Potency [7] | Potency [8] | Potency [9] | Potency [10] | Potency [11] | Potency [12] | Potency [13] | Potency [14] | Potency [15] | Potency [16] | Potency [17] | Potency [18] | max activation [19] | Potency [20] |
| --- | --- | --- | --- | --- | --- | --- | --- | --- | --- | --- | --- | --- | --- | --- | --- | --- | --- | --- | --- | --- |
| COc1nn(C(=O)NS(=O)(=O)c2ccccc2OC(F)(F)F)c(=O)n1C | inactive | inactive | inactive | inactive | inactive | inactive | inactive | inactive | inactive | inactive | inactive | inactive | inactive | inactive |  |  |  |  |  |  |
| CC[C@H]1C[C@H]2[C@@H]3CCC4=CC(=O)CC[C@@H]4[C@H]3CC[C@]2(C)[C@H]1O | inactive | inactive |  | inactive |  | inactive |  | inactive | inactive | inactive | inactive | 9.44 µM (active) | inactive | inactive | inactive |  |  |  |  |  |
| COc1cc(CC(C)N)cc2c1OCO2 (centres undefined) |  | inactive | inactive | inactive |  | inactive | inactive | inactive | inactive | inactive | inactive | inactive | inactive | inactive | inactive | inactive | inactive | inactive |  |  |
| C/C(=C\c1ccccc1)[N+](=O)[O-] |  |  | 68.6 µM (active) | inactive |  |  | inactive | 43.3 µM (active) |  | 10.9 µM (active) | 68.6 µM (active) | 24.3 µM (active) | inactive | inactive | inactive |  |  | inactive |  |  |
| C[C@]12CC[C@H]3[C@@H](CCC4=CC(=O)CC[C@@H]43)[C@@H]1CC[C@@H]2OC(=O)CCC1CCCCC1 | inactive | inactive |  | inactive | inactive | inactive |  | inactive |  | inactive | inactive | inactive | inactive | inactive |  |  | inactive | inactive |  |  |
| C=CC[C@]1(O)CC[C@H]2[C@@H]3CCC4=CC(=O)CCC4=C3C=C[C@@]21C |  | inactive |  | inactive |  |  | inactive | inactive | inactive | 7.5 µM (active) | inactive | inactive | inactive | inactive | inactive |  |  | inactive |  |  |
| [CH3][Sn]([CH3])([Cl])[Cl] |  | inactive | inactive | inactive | inactive | inactive | inactive | inactive |  | 31.1 µM (active) and 54.5 µM (active) | inactive | inactive | inactive | inactive | inactive | inactive | inactive | inactive |  |  |
| O=C(O)C(F)(F)C(F)(F)C(F)(F)C(F)(F)C(F)(F)C(F)(F)C(F)(F)C(F)(F)C(F)(F)C(F)(F)F | inactive | inactive |  | inactive | inactive | inactive | inactive | inactive | inactive | inactive | inactive | inactive | inactive | inactive | inactive |  |  | inactive |  |  |
| O=C(Nc1ccccc1)Nc1cnns1 | inactive |  |  | inactive | inactive | inactive | inactive |  | inactive | 54.4 µM (active) | inactive |  | inactive | inactive |  |  |  | inactive |  |  |
| IC(I)=C(I)I |  | 27.3 µM (active) | 27.3 µM (active) | 43.6 µM (active) | 43.6 µM (active) | inactive | inactive | 17.2 µM (active) | inactive | 4.86 µM (active) | 68.6 µM (active) | 4.86 µM (active) | inactive | inactive | 4.86 µM (active) |  |  | 1.2 µM (active) |  |  |
| CCC(COC(=O)c1cc(OC)c(OC)c(OC)c1)(c1ccccc1)N(C)C (centres undefined) | inactive |  |  | inactive | inactive | inactive | inactive | inactive | inactive |  |  | 29.8 µM (active) | inactive | inactive |  |  |  |  | -1.12% | 15.8 µM (active) |
| C=CC(=O)OC(C)(C)C | inactive | inactive | inactive |  | inactive | inactive |  | inactive | inactive | inactive | inactive | inactive | inactive | inactive | inactive |  |  | inactive |  |  |
| CCCCCCCCCC(=O)O[C@H]1CC[C@H]2[C@@H]3CCC4=CC(=O)CC[C@@H]4[C@H]3CC[C@]12C | inactive | inactive | inactive | inactive | inactive | inactive |  | inactive | inactive | inactive | inactive |  | inactive | inactive | inactive |  |  | inactive | -0.997% | inactive |
| COP(=S)(OC)Oc1cc(Cl)c(I)cc1Cl | inactive |  |  | inactive | inactive | inactive |  |  | inactive | inactive | inactive | inactive | inactive | inactive | inactive |  | 21.7 µM (active) |  |  |  |
